Hits are enriched below; roughly 7.6% of the tested compounds scored in any of these assays.
p53 reactivator – mutant p53 re-activation in reporter cells; H1299 p53-A138V BP100-luciferase reporter, luminescence, 24 h; Potency, µM (series often up to 92.2 µM), for the others: top-dose activity change, positive = activation, usual class: activators; hit rate 0.063% among 320,000; AID 504706; also: potency is read from the fitted curve at half-maximal effect; % of control where 0% means no effect; nearly all actives have a fitted effect of over 45% in size
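p53-null H1299 cells stably carrying temperature-sensitive p53-A138V and a BP100-luciferase reporter were pinned with compounds (4-point, 1:5 series) and held 24 hrs at 37 deg C. Luminescence was read 10 min after detection reagent.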
BRCA1 expr act – increases BRCA1 expression | MCF7-BRCA1-FFLuc reporter, luminescence, 48 h; response scale: scaled: vehicle 0%, 10 µM genistein 100% | Potency, µM (doses to about 46.1 µM), inactives show at the top dose activation, hits mostly activators | hit rate 1.1% among 380,000 | AID 624202; also: potency is read from the fitted curve at half-maximal effect; nearly all actives have a fitted effect of over 80% in size
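Quantitative HTS in MCF7 cells stably reporting BRCA1 expression via firefly luciferase. Compound treatment lasts 48 h at 37 °C in phenol-red free MEM. Activation is expressed relative to genistein at 10 microM and DMSO.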
ELG1 repair inh – inhibitors of ELG1-dependent DNA repair in HEK293T cells | HEK293T ELG1-luciferase reporter, luminescence, 16 h; DNA damage induced by 5-fluorouridine | Potency, µM (titrated, usually from 46.1 µM), inactives show top-dose activity change, negative = inhibition, usual class: inhibitors | hit rate 2.3% among 330,000 | AID 504467; also: potency is read from the fitted curve at half-maximal effect; % is scaled to controls: 0 for no effect and ±100 for the full control effect; nearly all actives have a fitted effect of over 55% in size
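Step one: seed 2,000 cells per well. Step two: pin-transfer compound or DMSO alongside 5-fluorouridine. Step three: incubate 16 hr, 37 °C, 5% CO2. Step four: add ONE-Glo, wait 30 min, read luminescence.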
RORg inh – ROR gamma (mouse) transcription inhibition. Potency, µM (highest dose often 53.6 µM), inactives show at the top dose activity change, negative = inhibition, actives largely listed as inhibitors. AID 2551. hit rate 5.4% among 310,000. Drosophila S2 Gal4-RORgamma UAS-luciferase reporter, 20 h; also: potency is read from the fitted curve at half-maximal effect; % is scaled to controls: 0 for no effect and ±100 for the full control effect; nearly all actives have a fitted effect of over 60% in size
Target sequence (P51450 whole entry, looked up, the tested form may be a part): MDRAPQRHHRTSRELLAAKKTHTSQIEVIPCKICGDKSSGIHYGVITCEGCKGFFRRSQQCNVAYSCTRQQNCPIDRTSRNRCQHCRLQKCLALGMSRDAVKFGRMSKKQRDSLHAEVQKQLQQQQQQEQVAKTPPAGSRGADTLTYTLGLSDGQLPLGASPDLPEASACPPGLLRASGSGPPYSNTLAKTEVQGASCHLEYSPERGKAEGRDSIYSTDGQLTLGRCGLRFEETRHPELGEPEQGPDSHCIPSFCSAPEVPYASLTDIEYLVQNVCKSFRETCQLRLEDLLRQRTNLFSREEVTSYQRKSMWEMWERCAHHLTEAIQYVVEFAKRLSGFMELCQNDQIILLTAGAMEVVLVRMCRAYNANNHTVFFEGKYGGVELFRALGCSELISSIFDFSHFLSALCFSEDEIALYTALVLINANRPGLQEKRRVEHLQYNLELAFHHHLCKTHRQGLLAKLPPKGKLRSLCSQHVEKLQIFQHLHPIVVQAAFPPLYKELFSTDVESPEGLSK
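Luminescence from a UAS-regulated Photinus luciferase reporter in stably transfected Drosophila Schneider cells is measured; decreased signal marks ROR gamma inhibition. Fusion expression is induced by 700 uM copper sulfate for 20 hr.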
Giardia kill – Giardia lamblia killing. AID 540267. Giardia lamblia trophozoite viability. hit rate 0.15% among 340,000. activity change, % at 7.66 µM, hits read low; in the data active = activity change below about -80%; inconclusive = between about -30% and that limit;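 also: parasites exposed to compound for two days anaerobically before the ATP read; % is scaled to controls: 0 for no effect and ±100 for the full control effect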
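ATP-content bioluminescence gauges trophozoite survival. Cells (100/well) receive compound and incubate anaerobically for 48 hrs at 37 deg C; detection reagent follows for 15-30 min at room temperature.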
Gal4-VP16 FLuc – Gal4-VP16 reporter inhibition counter-screen; Drosophila S2 Gal4-VP16 UAS-luciferase, luminescence, 20 h; Potency, µM (titrated, usually from 53.6 µM), for the others: at the top dose activity, negative = inhibition, most hits filed as inhibitors; hit rate 3.5% among 310,000; AID 2546;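 also: Gal4-VP16 expression switched on by copper sulfate through the metallothionein promoter; potency is read from the fitted curve at half-maximal effect; % is scaled to controls: 0 for no effect and ±100 for the full control effect; nearly all actives have a fitted effect of over 50% in size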
Active calls of the source: *; ? = inconclusive; nt = no result shown; [ ] = dose if it differs, or a comment. Unless noted, calls follow the shape of the dose curve; as a rule, active = well fitted curve in the direction sought with a large enough effect; inconclusive = small, poorly fitted or top-dose-only effect, or another doubt; inactive = no such curve, though single readings can be large; an effect the other way counts as inactive or inconclusive.

SMILES	p53 reactivator	BRCA1 expr act	ELG1 repair inh	RORg inh	Giardia kill	Gal4-VP16 FLuc
O=C(NNC(=O)c1cc2ccccc2cc1O)c1cccs1	?	14%	?	20µM*	6	?
CC[C@H](C)[C@H](NC(=O)[C@H](Cc1ccc(O)cc1)NC(=O)[C@H](Cc1cnc[nH]1)NC(=O)[C@H](CCCNC(=N)N)NC(=O)[C@H](CC(C)C)NC(=O)[C@H](C)NC(=O)[C@H](CO)NC(=O)[C@H](Cc1ccc(O)cc1)NC(=O)[C@H](Cc1ccc(O)cc1)NC(=O)[C@H](CCCNC(=N)N)NC(=O)[C@H](C)NC(=O)[C@H](CCSC)NC(=O)[C@H](CC(=O)O)NC(=O)[C@H](CCC(=O)O)NC(=O)[C@H](C)NC(=O)[C@@H]1CCCN1C(=O)[C@H](C)NC(=O)[C@H](CC(=O)O)NC(=O)[C@H](CCC(=O)O)NC(=O)CNC(=O)[C@@H]1CCCN1C(=O)[C@H](CC(N)=O)NC(=O)[C@H](CC(=O)O)NC(=O)[C@@H]1CCCN1C(=O)[C@H](CCCCN)NC(=O)[C@H](CO)NC(=O)[C@@H]1CCCN1C(=O)[C@@H](N)Cc1ccc(O)cc1)C(=O)N[C@@H](CC(N)=O)C(=O)N[C@@H](CC(C)C)C(=O)N[C@H](C(=O)N[C@H](C(=O)N[C@@H](CCCNC(=N)N)C(=O)N[C@@H](CCC(N)=O)C(=O)N[C@@H](CCCNC(=N)N)C(=O)N[C@@H](Cc1ccc(O)cc1)C(N)=O)[C@@H](C)O)[C@@H](C)CC	nt	nt	nt	18%	nt	1%
Cc1cccc(C(=O)NC(=S)Nc2ccc(S(=O)(=O)N3CCN(C)CC3)cc2)c1	14%	-21%	12%	13µM*	-21	?
O=C(Nc1cccc(Cl)c1)c1cc(S(=O)(=O)NCCc2ccc(Cl)cc2)ccc1F	-4%	-98%	?	?	2	10µM*
COc1ccc(C(=O)Nn2c(SCC(=O)NCC3CCCO3)nc3ccccc3c2=O)cc1 (configuration not stated)	-10%	-65%	?	7.1µM*	-13	?
O=C(O)c1cccc(NC(=S)NC(=O)c2ccc3ccccc3c2)c1	-6%	-81%	?	10µM*	-20	7.1µM*
Cc1ccc(OCc2ccc(C(=O)Nc3cc(C)on3)o2)c([N+](=O)[O-])c1	9%	9%	-1%	-6%	-15	-17%
CN(C)c1ccc(/C=C/c2nc3ccccc3s2)cc1	-8%	-82%	-26%	0.32µM*	?	4µM*
CC(=O)N1CCc2cc(S(=O)(=O)CCC(=O)N3CCC(C)CC3)ccc21	1%	3%	10%	-3%	19	-7%
O=C(COC(=O)c1c2c(nc3ccccc13)CCCC2)Nc1ccc2c(c1)OCO2	-11%	-51%	?	21%	6	-10%
O=C(Nc1nc(-c2ccccn2)cs1)c1ccccc1-n1cnnn1	6%	-47%	2.6µM*	5µM*	-10	-14%
CCOC(=O)c1ccccc1OCc1cc(/C=N/NC(=O)c2cccnc2)ccc1OC	2%	-42%	?	-17%	-4	-2%
COc1ccc(-c2nnc(NC(=O)c3cc(Cl)ccc3Cl)o2)cc1	?	-26%	-13%	1.1µM*	-16	1.4µM*
CCCOc1ccc(C(=O)CCN2CCCCC2)cc1	-12%	-52%	-1%	?	0	14µM*
C/C(CCc1ccc2c(c1)OCO2)=N\N=C1\NC(=O)CC(C(=O)Nc2ccccc2F)S1 (configuration not stated)	-5%	0%	4%	11µM*	-5	?
CCOC(=O)c1cnn(-c2ccc(C)cc2)c1N	15%	11µM*	?	8%	1	6%
O=C1/C(=C\c2ccccn2)SC(=S)N1Nc1ncc(C(F)(F)F)cc1Cl	1%	1%	10%	11µM*	2	?
CC1OC(O[C@H]2CC[C@]3(C)C4C=C[C@]56OC[C@@]7(CC[C@@H](C)[C@H](C)C75)[C@H](O)C[C@@]6(C)[C@]4(C)CC[C@H]3C2(C)C)C(OC2OC(CO)C(O)C(O)C2OC2OCC(O)C(O)C2O)C(O)C1O (some centres not stated)	-13%	nt	2%	1.8µM*	nt	-21%
COc1cccc(Nc2ccc(Nc3cccc(OC)c3)nn2)c1	6%	-1%	-19%	11µM*	-15	-26%
CCC(=O)NC(=S)Nc1cccc(NC(=O)c2ccc(Cl)cc2Cl)c1	-7%	-24%	-16%	2.8µM*	-3	6.3µM*
CCCCCc1ccc(C(=O)CCCC)c(=S)[nH]1	13%	-2%	-10%	2.5µM*	10	-23%
COc1ccc(OC)c(C2=Nn3c(nnc3-c3cc(C)[nH]n3)SC2)c1	-5%	-48%	?	0%	-1	-6%
O=C(NCCCN1CCOCC1)C(=O)N/N=C/c1ccc(F)cc1	0%	4%	8%	-6%	-21	4%
COc1cc(/C=C2\SC(=S)N(CC(=O)NC(C)(C)C)C2=O)cc(OC)c1OC	-5%	-8%	?	?	-3	3%
Nc1[nH]nc2nc(N3CCCC3)nc(-c3ccccc3)c12	-2%	2%	-1%	?	-1	-10%
SMILES	p53 reactivator	BRCA1 expr act	ELG1 repair inh	RORg inh	Giardia kill	Gal4-VP16 FLuc
CCNC(=O)c1cccc(S(=O)(=O)N2CCCCCC2)c1	-10%	-25%	-6%	36%	-17	-8%
O=C(NNC(=O)c1ccc(Cl)c(Cl)c1)c1ccncc1	nt	-6%	nt	nt	16	nt
COc1ccc(NC(=S)Nc2ccc(Oc3ccccc3)cc2)cc1	3%	-3%	?	11%	8	-6%
CCOc1ccc(CN2CCNC(=O)C2CC(=O)NCCCOc2cccnc2)cc1 (configuration not stated)	1%	0%	14%	13%	-17	-13%
Oc1ccc(CNc2ccc(F)cc2)c2cccnc12	25%	-88%	?	11µM*	8	?
CCOC(=O)N1CCC2(CC1)CC(=O)c1c(ccc3oc(C(=O)O)c(C)c13)O2	9%	0%	0%	-3%	-7	0%
CC(Oc1ccc(Cl)cc1)C(=O)NNC(=S)NC(=O)c1ccco1 (configuration not stated)	4%	-58%	-3%	13µM*	-13	?
CSc1nc(-c2ccco2)cc(-c2ccccc2)c1C#N	-9%	-21%	-14%	16µM*	16	?
COc1cccc(C(=O)NC2CCN(CC(=O)Nc3c(C)cc(C)cc3C)CC2)c1	-4%	nt	?	?	nt	13µM*
CCc1ccccc1NC(=O)C/C(C)=N/NC(=O)COc1ccccc1C	-1%	-15%	12%	11µM*	2	?
CC[C@]12c3[nH]c4ccc(Cl)cc4c3CCN1C(=O)[C@@H](CC(=O)NCC13CC4CC(CC(C4)C1)C3)C[C@@H]2C(=O)N1CCN(C(=O)C2CC2)CC1	7%	-71%	?	nt	0	nt
Cc1ccccc1C(=O)NNC(=O)Cc1cccc2ccccc12	-11%	-3%	-10%	-13%	5	1%
Cc1cc(NC(=O)c2cccc(Oc3ccccc3)c2)n[nH]1	24%	11µM*	?	-29%	20	-5%
CCOc1ccccc1NC(=O)Cn1c(=O)n(CCC(C)C)c(=O)c2cccnc21	nt	0%	nt	nt	nt	nt
O=C(Nc1ccccc1)N1CCN(c2nc(-c3ccccc3)ns2)CC1	0%	-7%	23µM*	21%	2	-2%
C/C(=N\NC(=O)c1cc2ccccc2cc1O)c1cccs1	?	2%	?	-38%	-20	?
COc1ccc(-c2csc(N3C(=O)CNC3=S)n2)cc1	16%	?	?	?	-2	?
Cc1cc(NC(=O)CCCS(=O)(=O)c2nc(-c3cccs3)cc(C(F)(F)F)n2)no1	-55%	-69%	?	5.6µM*	4	0.89µM*
Cc1ccc2nc(NC(=O)C3=NN(c4ccccc4)C(=O)CC3)sc2c1	4%	36%	-24%	?	-15	?
Cc1ccccc1NC(=S)N1CCCCCC1	3%	2%	18%	11µM*	4	-27%
